Screening results (PubChem)
FAS TE block: blocks the thioesterase domain of human fatty acid synthase. actives 0.67% (n = 360,000). recombinant FAS-TE, OMFH fluorogenic substrate, fluorescence endpoint. inhibition, % at 15 µM. AID 602261;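 active = compounds whose normalised, plate-corrected inhibition of enzyme fluorescence in the single-dose primary screen is 50% or more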;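 note: 0% = DMSO with enzyme and 100% = substrate without enzyme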
NR3A LBD binder: NR3A (human) ligand-binding domain modulation; actives 2.5% (n = 340,000); Tm shift relative to glycine control, % at 25 µM; NR3A LBD differential scanning fluorimetry, Tm shift; 0% = protein alone, 100% = glycine-bound protein;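 active = melting temperature shift of at least 10% of the positive control shift, at one fixed dose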
ADAM17 inh: ADAM17 inhibition, QFRET primary screen | P78536 | recombinant ADAM17, EDANS/DABCYL FRET peptide cleavage | inhibition, % at 6.95 µM | actives 0.83% (n = 370,000) | AID 720648;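 active = inhibition above the mean of compounds lying between control limits plus 3 SD, set per campaign, cut at about 8.5% in these data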;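 note: 0% = DMSO-only wells as the low control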
ADAM10 inh: inhibits human ADAM10. recombinant ADAM10, EDANS/DABCYL FRET peptide cleavage, 3 h. O14672. inhibition, % at 7 µM. actives 0.62% (n = 370,000);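 active = inhibition above a per-campaign cutoff equal to the mean of compounds falling between control-based bounds plus 3 SD, cut at about 20% in these data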;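 note: 0% = DMSO wells while the 100% control is not disclosed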
Target sequence (O14672 214-748 limits assumed): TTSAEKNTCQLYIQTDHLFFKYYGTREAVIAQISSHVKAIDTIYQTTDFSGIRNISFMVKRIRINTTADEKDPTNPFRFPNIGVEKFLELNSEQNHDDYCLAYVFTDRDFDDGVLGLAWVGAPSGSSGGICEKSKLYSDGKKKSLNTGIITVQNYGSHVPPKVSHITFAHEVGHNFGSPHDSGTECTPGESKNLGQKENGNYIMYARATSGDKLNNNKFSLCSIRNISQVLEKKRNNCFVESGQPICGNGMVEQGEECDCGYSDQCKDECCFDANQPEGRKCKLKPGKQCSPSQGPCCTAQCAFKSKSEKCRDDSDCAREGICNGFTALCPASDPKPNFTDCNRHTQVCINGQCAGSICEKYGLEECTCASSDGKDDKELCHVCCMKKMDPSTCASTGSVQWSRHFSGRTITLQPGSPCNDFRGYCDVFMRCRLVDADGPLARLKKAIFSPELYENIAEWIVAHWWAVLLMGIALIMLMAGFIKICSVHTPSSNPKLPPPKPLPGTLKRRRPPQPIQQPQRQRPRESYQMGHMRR
aDG glyco act: increases alpha dystroglycan glycosylation; Pro5-aDG cells, alpha-DG glycosylation AlphaScreen (IIH6); 0% Pro5, 100% B10-LARGE cell signal; activation, % at 10 µM; actives 0.22% (n = 360,000);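 active = activation of at least 8% versus controls, or a plate z-score of at least 8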;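 note: Pro5 are CHO cells carrying HIG-tagged alpha-DG that lacks glycosylation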
Numbers without * were called inactive. Shown are actives, neighbours in structure and some others; about 4% of the full set was active somewhere.

How did Cc1ccc(NC(=O)c2ccc(N3C(=O)C4CC=C(Cl)CC4C3=O)cc2)cc1 (configuration not stated) do in these assays?
FAS TE block: 7.1; NR3A LBD binder: 26.3*; ADAM17 inh: -0.2; ADAM10 inh: 2.1; aDG glyco act: 0.0

What do the screens show for `CC(=O)Nc1ccc(S(=O)(=O)Nc2nc3ccccc3nc2Nc2ccc(N)cc2)cc1`?
FAS TE block: -5.2; NR3A LBD binder: 6.1; ADAM17 inh: -19.4; ADAM10 inh: -40.8; aDG glyco act: 0.2

What do the screens show for `Cc1nn(C)cc1C(=O)Nc1cc(Oc2ccc(Cl)cc2)cc([N+](=O)[O-])c1`?
FAS TE block: 3.8; NR3A LBD binder: 17.3*; aDG glyco act: 0.4

What do the screens show for `CC(=O)[C@H]1CC[C@H]2[C@@H]3CCC4=CC(=O)CC[C@]4(C)[C@H]3[C@H](O)C[C@]12C`?
FAS TE block: -6.2; NR3A LBD binder: -4.2; ADAM17 inh: -6.3; ADAM10 inh: -8.2; aDG glyco act: 0.0

How did O=c1[nH]c(C2CCN(S(=O)(=O)c3ccc4c(c3)OCCO4)CC2)nc2c1nnn2Cc1ccccc1 do in these assays?
FAS TE block: -1.9; NR3A LBD binder: -11.8; ADAM17 inh: 0.6; ADAM10 inh: 4.5; aDG glyco act: -0.1

What do the screens show for `Cc1cc(C(=O)OC(C)C(=O)Nc2nc(-c3ccccc3)cs2)c(C)o1` (configuration not stated)?
FAS TE block: 28.2; NR3A LBD binder: -7.1; ADAM17 inh: 4.6; ADAM10 inh: 3.9; aDG glyco act: 0.1

What do the screens show for `Cc1cc(S(=O)(=O)N2CCOCC2)ccc1OCC(=O)Nc1cccc(F)c1`?
FAS TE block: 1.8; NR3A LBD binder: 36.6*; ADAM17 inh: 1.8; ADAM10 inh: 7.2; aDG glyco act: 0.1

Results for O=S(=O)(Nc1cccc(-c2ccc3nncn3n2)c1)c1ccccc1F ?
FAS TE block: 0.4; NR3A LBD binder: 12.8*; ADAM17 inh: 0.5; ADAM10 inh: -12.4; aDG glyco act: 0.5

How did COc1cc(C(=O)NC(=S)Nc2ccc(NC(=O)c3ccco3)cc2)cc(OC)c1OC do in these assays?
FAS TE block: -6.1; NR3A LBD binder: 21.9*; ADAM17 inh: 1.8; ADAM10 inh: 1.9; aDG glyco act: 0.0

Results for Cc1ccc(-c2nc(NC(=O)c3ccc(S(=O)(=O)N(CCC#N)CCC#N)cc3)sc2-c2ccccc2)cc1 ?
FAS TE block: 4.5; NR3A LBD binder: 10.3*; ADAM17 inh: -0.7; ADAM10 inh: 1.7; aDG glyco act: 0.5

How did CCNc1nc(NC(C)C)nc(SCCOC(=O)c2ccccc2)n1 do in these assays?
FAS TE block: 5.1; NR3A LBD binder: 0.9; ADAM17 inh: 5.3; ADAM10 inh: 14.5; aDG glyco act: 0.2

Results for COc1ccc(-c2nc3c(c4nnc(SC(C)C(=O)Nc5ccc(C)cc5)n24)COC(C)(C)C3)cc1 (configuration not stated) ?
FAS TE block: 9.1; NR3A LBD binder: -2.5; ADAM17 inh: -0.3; ADAM10 inh: -0.1; aDG glyco act: -0.5

What do the screens show for `O=C(c1ccc(CS(=O)(=O)c2c(Cl)cccc2Cl)o1)N1CCCC1`?
FAS TE block: -2.9; NR3A LBD binder: -1.2; ADAM17 inh: -2.9; ADAM10 inh: -14.5; aDG glyco act: -0.3

How did O=C(COc1ccc(F)c(Cl)c1)N1CCN(c2ccccn2)CC1 do in these assays?
FAS TE block: 6.5; NR3A LBD binder: 0.5; ADAM17 inh: 2.5; ADAM10 inh: -17.3; aDG glyco act: 0.0

Results for O=C(NCCc1c[nH]c2ccccc12)c1cc([N+](=O)[O-])cc([N+](=O)[O-])c1 ?
FAS TE block: 25.1; NR3A LBD binder: -0.5; ADAM17 inh: 1.8; ADAM10 inh: 1.6; aDG glyco act: -0.1

Results for NS(=O)(=O)c1ccc(NC(=O)COc2cccc3ccccc23)cc1 ?
FAS TE block: 0.3; NR3A LBD binder: 15.8*; ADAM17 inh: 0.3; ADAM10 inh: -8.8; aDG glyco act: 0.2

How did CCOC(=O)C1CCN(C(=O)c2ccc(C)c(S(=O)(=O)N3CCCC3)c2)CC1 do in these assays?
FAS TE block: -1.7; NR3A LBD binder: 11.1*; ADAM17 inh: -1.0; ADAM10 inh: -2.5; aDG glyco act: 0.0

What do the screens show for `Nc1nnc(CC(=O)N/N=C/c2cc([N+](=O)[O-])cc(Br)c2O)s1`?
FAS TE block: 24.4; NR3A LBD binder: 17.6*; ADAM17 inh: -0.2; ADAM10 inh: 1.9; aDG glyco act: 0.5

How did COc1ccc(NC(=O)c2cccc(F)c2)cc1Cl do in these assays?
FAS TE block: 2.1; NR3A LBD binder: 10.5*; ADAM17 inh: -1.0; ADAM10 inh: 1.3; aDG glyco act: 0.8
